Screening data from PubChem.
Sfp PPTase inh: blocks B. subtilis Sfp PPTase activity; AID 1490; Potency, µM, for the others: largest response in the series, negative = inhibition, actives largely listed as inhibitors; Q9F4F7; 310,000 compounds, 3.5% hits; Biochemical Sfp PPTase activity, qHTS;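 also: the enzyme is Sfp with the accession as filed and its product quenches rhodamine fluorescence; potency is read from the fitted curve at half-maximal effect; 0% = enzyme reaction without inhibitor and -100% = no enzyme wells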
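Fluorescence-quenching assay with 15 nM Sfp, 5 uM rhodamine-CoA and 12.5 uM BHQ-2-labelled ybbR peptide in pH 7.6 Hepes/MgCl2 buffer. Enzyme was pre-incubated with compound for 15 min at room temperature. Rate was taken from the 30-min fluorescence change (525/598 nm).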
Tau fluor cs: counter-screen for tau fibril formation inhibitors. 280,000 compounds, 0.93% hits. tau K18 P301L Alexa594 fluorescence, heparin fibrillization. Potency, µM (titrated, usually from 57.7 µM), for the others: at the highest dose activity change, negative = decrease; also: potency is read from the fitted curve at half-maximal effect; nearly all actives have a fitted effect of over 55% in size
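Human K18 P301L tau (15 uM unlabeled plus 0.24 uM Alexa 594-labeled, final) in 100 mM sodium acetate pH 7 was mixed with compound and 20 uM heparin and incubated 6 hr at 37 C.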
Coupling enz: counter-screen for Giardia aldolase inhibitors: coupling enzyme system | coupling enzyme system counterscreen, AmpLite Red fluorescence | 290,000 compounds, 0.67% hits | activity change, negative = inhibition, % at 58.2 µM, hits read low | AID 2472; in the data active = activity change below about -30%
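Activity here indicates interference with the coupling reaction, not aldolase inhibition. Compounds at 57.5 uM final met coupling enzymes for 10 min at RT; substrate and AmpLite Red detection followed, with a 525/598 nm fluorescence read after 20 min.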
Tau fibril FP: tau fibrillization inhibition (FP); K18 P301L tau heparin fibrillization, Alexa594 FP, 6 h; Potency, µM (doses to about 57.7 µM), for the others: at the highest dose activity, negative = inhibition, usual class: inhibitors; 280,000 compounds, 0.39% hits; AID 1468; also: potency is read from the fitted curve at half-maximal effect; nearly all actives have a fitted effect of over 55% in size
Target sequence (P10636 561-689 P618L limits assumed): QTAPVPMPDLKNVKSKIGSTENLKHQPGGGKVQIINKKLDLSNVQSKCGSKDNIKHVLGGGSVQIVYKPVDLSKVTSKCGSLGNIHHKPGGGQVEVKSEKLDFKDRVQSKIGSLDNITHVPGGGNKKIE
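Quantitative HTS format: compounds meet 15 uM recombinant K18 P301L tau and Alexa 594-tau tracer in 100 mM sodium acetate pH 7; 20 uM heparin triggers fibrillization at 37 C over 6 hr; FP gives the signal.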
Tau ThT inhib: tau fibrillization inhibition (ThT binding); 270,000 compounds, 2.1% hits; recombinant tau K18 P301L (four-repeat tau fragment), heparin-induced fibrillization, ThT fluorescence; P10636; Potency, µM (top dose mostly 57.4 µM), for inactives: at the top dose activity, negative = inhibition, usual class: inhibitors; also: potency is read from the fitted curve at half-maximal effect; nearly all actives have a fitted effect of over 55% in size
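Heparin-induced (20 uM) aggregation of recombinant human K18 P301L tau, 15 uM unlabeled with 0.24 uM labeled, pH 7 acetate buffer, 6 hr at 37 C with compound. Fibrils quantified by 30 uM ThT fluorescence after 1 hr ambient incubation.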
Starred values were filed as active, the others as inactive; ? = inconclusive; / = no result given; ! = a repeat was not active; [ ] = remark or other dose. The list is not random: actives were taken first. Their share in the collection is about 5.2%. Unless noted, calls follow the shape of the dose curve; as a rule, active = well fitted curve in the direction sought with a large enough effect; inconclusive = small, poorly fitted or top-dose-only effect, or another doubt; inactive = no such curve, though single readings can be large; an effect the other way counts as inactive or inconclusive. Unless noted, % is scaled to controls: 0 for no effect and ±100 for the full control effect.

SMILES	Sfp PPTase inh	Tau fluor cs	Coupling enz	Tau fibril FP	Tau ThT inhib
CCOc1ccc(NC(=O)CC2C(=O)N(c3ccc(C)cc3)C(=O)N2C2CCCCC2)cc1 (stereo not drawn)	/	?	/	-5.6%	3.5%
CCOc1ccc(C2c3c(-c4ccc(C)cc4)n[nH]c3C(=O)N2c2ccc(Cl)cc2)cc1 (stereo not drawn)	/	-25.2%	/	?	-9.8%
Cc1ccc(CN(C)C(=O)CCc2nc3sc4c(c3c(=O)[nH]2)CCCC4)o1	50.1µM*	/	-0.5	/	/
NC(=S)N/N=C/c1ccc(-c2cc(Cl)cc(Cl)c2)o1	50.1µM*	-26.8%	-1.0	-1.9%	?
CCOC(=O)C1=C(C)Nc2nc(=S)[nH]n2C1c1ccc(Cl)cc1 (stereo not drawn)	7.94µM*	-10.7%	1.2	-7.3%	?
CCCOc1ccc(CN(C(=O)c2nc(SC(C)C)ncc2Cl)C2CCS(=O)(=O)C2)cc1 (stereo not drawn)	/	-11.6%	/	7.3%	-2.1%
CCN1CCc2c(sc(-n3cccc3)c2C(C)NC(=O)Nc2cc(Cl)c(OC)cc2OC)C1 (stereo not drawn)	/	?	/	11.8%	?
CCC[C@@H]1CC(C(=O)NC(C2O[C@H](SC)C(OP(=O)(O)O)[C@H](O)[C@H]2O)[C@H](C)Cl)N(C)C1 (stereo partly drawn)	7.2%	/	0.0	/	/
C/C(CCC(=O)OC[C@@H]1O[C@H](C#Cc2ccccc2)C=C[C@@H]1Oc1ccc(C)cc1)=N/OC[C@@H](C)[C@H](OCc1ccccc1)C(C)C	6.7%	-3.8%[11.6 µM]	3.5	3.7%[11.6 µM]	-8.7%[11.5 µM]
Cc1ccccc1C(=O)Nc1ccc2c(C#N)c3nc4ccccc4nc3n2c1	56.2µM*	?	-18.5	-9.1%	5.01µM*
CC(=O)OCC1=C(C(=O)O)N2C(=O)C(NC(=O)Cc3cccs3)C2SC1 (stereo not drawn)	-51.7%	-30.3%	-2.1	?	20µM*
O=c1[nH]n2c(=O)c3c([nH]c2c1N=Nc1cccc(Cl)c1)CCC3	?	1.4%	0.6	2.3%	-0.8%
Cn1cnnc1Sc1ccc(/C=C/C(=O)c2ccc(O)cc2)cc1[N+](=O)[O-]	-9.9%	?	-0.3	1.5%	14.1µM*
Cc1ccc(C(=O)Nc2ccc(N3CCCC3)cc2)c(C)c1	3.0%	-26.0%	0.0	1.6%	14.1µM*
O=C(/C=C/c1ccco1)N(Cc1ccccc1)C1CCS(=O)(=O)C1 (stereo not drawn)	25.1µM*	-7.6%	2.4	-7.0%	?
O=C(Nc1ccc([N+](=O)[O-])cc1)Nc1ccc([N+](=O)[O-])cc1	4.1%	/	/	/	/
COc1ccc(C2CC(c3ccccc3)=NN2C(=O)c2cccs2)cc1 (stereo not drawn)	-27.4%	7.94µM*[quencher]	0.5	?	-14.4%
Nc1ncnc2c1ncn2C1CCCO1 (stereo not drawn)	4.4%	3.2%	0.1	3.1%	6.4%
Cc1cccc(N2CCN(C(=O)c3c(C)oc4ncnc(N5CCCCC5)c34)CC2)c1C	/	-8.7%	/	1.4%	?
N#C/C(=C\c1ccc(-c2ccccc2[N+](=O)[O-])o1)C(=O)Nc1nc(-c2cccs2)cs1	-14.4%	?	-6.1	0.4%	2.82µM*
CCOc1ccc(-n2nc(CO)c(C(=O)NCc3ccccn3)n2)cc1	/	-4.7%	/	0.1%	?
COc1ccc(O)c(C(=O)C2c3ccccc3C(=O)N2c2ccc(C)cc2)c1 (stereo not drawn)	22.4µM*	-27.3%	-16.8	-7.9%	-9.5%
O=C(Nc1ccc(F)cc1F)c1ccc(-n2cnc3cccnc32)cc1	/	-5.7%	/	-6.0%	-9.5%
CCCC(C)c1nnc(NC(=O)C(=O)OCC)s1 (stereo not drawn)	20µM*	-3.3%	-4.3	-2.1%	?
COCCn1nnnc1C(c1cc2cccc(C)c2[nH]c1=O)N1CCN(c2ccccc2F)CC1 (stereo not drawn)	14.1µM*	-1.6%	-6.6	1.1%	?
O=C(O)COc1ccc(/C=C/c2nc(-c3ccccc3O)n[nH]2)cc1	4.3%	/	2.2	/	/
COc1ccc(/C=N/Nc2nncc3ccccc23)cc1	50.1µM*	-29.3%	-1.0	4.9%	?
Cc1ccc(C(C)C)cc1NC(=O)Nc1ccc([N+](=O)[O-])cc1	20.7%	7.94µM*[quencher]	-4.8	31.6µM*	?
COc1ccc(N(C(C)=O)S(=O)(=O)c2cc(OC)ccc2OC)cc1	14.6%	-4.4%	2.2	-0.3%	-6.9%
COc1cc2c(cc1OC)C(COc1ccc(F)cc1)N(C(=O)c1cccc(F)c1)CC2 (stereo not drawn)	/	-19.7%	/	0.2%	-15.3%
